High-throughput results (PubChem BioAssay)
FID counter: compounds displacing fluorescent DNA intercalator, primary screen, artefact control for HCV NS3 helicase inhibitor project, biochemical, FID fluorescence. DNA fluorescent intercalator displacement. inhibition, % at 7.9 µM. actives 0.17% (n = 290,000); in the data active means inhibition above about 37%;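 further: higher means more ethidium bromide displaced from hairpin DNA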
KLF5 inhibitor: KLF5 expression inhibitors, primary screen, DLD-1 cells, luminescence. DLD-1 KLF5 promoter-luciferase reporter. inhibition, % at 5 µM. actives 0.23% (n = 290,000). AID 1700, 2009;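 active means inhibition above a per-plate limit of that plate's mean compound inhibition plus 3 SD, cut at about 60% in these data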;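 further: higher means less KLF5 promoter-driven luciferase light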
Ba/F3 V617F tox: reduced viability of JAK2V617F-dependent Ba/F3 cells, primary screen, JAK2V617F inhibitor project, cell-based, Ba/F3 EpoR-JAK2V617F, luminescence. ATP luminescence. inhibition, % at 5.6 µM. actives 1.1% (n = 220,000);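 active means inhibition above the campaign mean plus 3 SD over all tested compounds, cut at about 24% in these data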;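 further: cytokine-independent growth of Ba/F3 cells driven by EpoR plus mutant JAK2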
IEC-6 cytotox: cytotoxicity in IEC-6 intestinal epithelial cells, primary screen, cytotoxicity control for KLF5 inhibitor project, cell-based, luminescence | actives 0.78% (n = 290,000) | inhibition, % at 5 µM | AID 1825, 2009 | IEC-6 cytotoxicity, luminescence viability
GPR7 antag: GPR7 receptor antagonists, primary screen, cell-based, fluorescence, single concentration | inhibition, % at 4.4 µM | actives 1.1% (n = 290,000) | GPR7-expressing cells, fluorescence antagonist assay | AID 1861, 2009 | Neuropeptides B/W receptor type 1 (Homo sapiens), P48145; in the data active means inhibition above about 16%, passing the limit was not always enough;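 further: cells stimulated with the agonist NPW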
Target sequence (P48145 whole entry, looked up): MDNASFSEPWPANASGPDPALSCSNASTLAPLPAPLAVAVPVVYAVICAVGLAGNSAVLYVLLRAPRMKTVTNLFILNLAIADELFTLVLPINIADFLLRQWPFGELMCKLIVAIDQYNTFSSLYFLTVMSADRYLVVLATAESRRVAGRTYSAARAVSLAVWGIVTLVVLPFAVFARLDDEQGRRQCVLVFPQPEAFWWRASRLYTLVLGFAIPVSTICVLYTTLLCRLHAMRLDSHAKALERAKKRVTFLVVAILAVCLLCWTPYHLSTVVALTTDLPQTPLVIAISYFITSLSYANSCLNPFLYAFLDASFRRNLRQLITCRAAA
BaF3 parental: parental Ba/F3 cell viability inhibition, counter-screen for JAK2V617F inhibitor project, murine pro-B, CellTiter-Glo luminescence | CellTiter-Glo ATP luminescence | inhibition, % at 5.6 µM | actives 1.1% (n = 220,000);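 active means inhibition above a per-campaign cutoff, the mean inhibition of all tested compounds plus 3 SD, cut at about 27% in these data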
GPR7 antag cf: GPR7 receptor antagonists, confirmation, cell-based, fluorescence, single concentration; shares compounds with GPR7 antag; GPR7-expressing cells, calcium fluorescence antagonist mode; inhibition, % at 4.4 µM; actives 52% (n = 2,400); AID 1952, 2009; in the data active means inhibition above about 24%;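 further: stimulated with the GPR7 agonist NPW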
MCHR1 antag: MCHR1 antagonists in cells, counter-screen for GPR7 antagonist project, cell-based, fluorescence, human | MCHR1-expressing cells, fluorescence antagonist assay | shares compounds with GPR7 antag | actives 62% (n = 2,400) | AID 2148, 2009 | inhibition, % at 4.4 µM
Numbers stand for hits; . = inactive; / = not tested or not shown. Only some compounds are listed: those with a hit (about 2.6% of all), similar ones and a draw of the others. Unless noted, no stated cut-off is given here; in the data, active means inhibition above about 22%; inactive means the rest.

SMILES	FID counter	KLF5 inhibitor	Ba/F3 V617F tox	IEC-6 cytotox	GPR7 antag	BaF3 parental	GPR7 antag cf	MCHR1 antag
COc1ccc(-c2noc(COc3ccc4ccccc4c3Br)n2)cc1OC	.	.	.	.	21	.	.	.
Cc1cc(NS(=O)(=O)c2ccc(NC(=O)C(C)Oc3ccc(Cl)cc3)cc2)no1 (configuration not stated)	.	.	.	.	.	.	/	/
Cn1c(N)c(C#N)c2c(c1=S)COC(C)(C)C2	.	.	.	.	.	.	/	/
CCn1cc2nc(SCC(=O)Nc3ccc(OC)c(OC)c3)n(Cc3ccc(OC)cc3)c(=O)c2n1	.	.	/	.	.	/	/	/
O=C(CSc1nnc(COc2ccc(Cl)cc2)n1Cc1ccco1)c1ccccc1F	.	.	.	.	.	.	/	/
CC(O)CNCCCOc1ccc(Cl)cc1C(C)(C)C (configuration not stated)	.	.	.	.	21.3	.	38.4	45.5
CCC(=O)c1cn(CC(=O)Nc2cccc(C)c2C)c2ccccc12	.	.	/	.	.	/	/	/
CCOc1cc(CNC(C)(C)CO)cc(Br)c1OCc1ccc(Cl)cc1Cl	38	.	.	.	46	.	67	78
CCN(CC)S(=O)(=O)c1ccc(OC)c(NC(=O)c2cccc([N+](=O)[O-])c2C)c1	.	.	.	.	.	.	/	/
CCCCCC1CC(CC(=O)Nc2ccc([N+](=O)[O-])cc2)OC1=O (configuration not stated)	.	.	.	.	25	.	.	42
Cc1ccc(CN2C(=O)c3ccccc3Sc3ccc(C(=O)NCCCN4CCOCC4)cc32)cc1	37	.	/	.	29	/	40	.
O=C(CCC(=O)N1CCOc2ccccc21)NCCCN1CCOCC1	.	.	/	.	.	/	/	/
CCOc1cccc(OCCNC2CCCC2)c1	.	.	.	.	61.4	.	.	.
COC(=O)c1ccc(C(=O)Nc2ccc3nc(-c4cccnc4)[nH]c3c2)cc1	.	.	.	.	.	.	/	/
CCOc1ccc(Oc2c(/C=N/NC(N)=O)c(C)nn2-c2ccccc2)cc1	.	.	.	.	.	.	/	/
CCn1nc(C)c(CN2CCC(C(=O)Nc3cccc(-c4cccc(Cl)c4)c3)CC2)c1C	.	.	/	.	25.5	/	.	50.5
CCOc1ccccc1CN1CCC(CO)(CCOc2ccccc2)CC1	42	.	.	.	27	.	.	.
Cc1cc([N+](=O)[O-])nn1CC(=O)Nc1c(C)n(C)n(-c2ccccc2)c1=O	.	.	.	.	31	.	.	.
CC(C)c1nc2sc3c(SCC(=O)NCc4ccco4)ncnc3c2c2c1CCC2	.	.	.	.	.	.	/	/
CC(=O)c1coc2c1cc(O)c1ccccc12	.	.	.	.	.	.	/	/
O=[N+]([O-])c1ccc(-c2nn(-c3ccccc3)cc2/C=N/n2c(-c3cccs3)n[nH]c2=S)cc1	.	.	.	.	.	.	/	/
CN(C)CCOCCOc1ccc(Cl)cc1C(C)(C)C	.	.	.	.	.	.	/	/
Cn1c(=O)c2c(nc(CN3CCOCC3)n2CCN2CCOCC2)n(C)c1=O	.	.	.	.	.	.	/	/
Cc1ccc(C(=O)CCNc2ccc(Br)cc2)o1	.	.	.	.	.	.	/	/
CN1/C(=C\C(=O)COc2ccc3c(c2)OCO3)C(C)(C)c2ccccc21	.	.	64.0	.	27.5	62.5	.	44.0
SMILES	FID counter	KLF5 inhibitor	Ba/F3 V617F tox	IEC-6 cytotox	GPR7 antag	BaF3 parental	GPR7 antag cf	MCHR1 antag
Clc1ccccc1CN1CCC(Cc2ccccc2)CC1	.	.	.	.	.	.	/	/
COc1ccc(CCNC(=O)C(C)c2ccc([N+](=O)[O-])cc2)cc1 (configuration not stated)	.	.	.	.	.	.	/	/
Nc1ccc(Br)c2c1C(=O)c1ccccc1C2=O	.	.	.	.	.	.	/	/
COc1cccc(/C=N/NC(=O)c2cc3c(OC)cccc3[nH]2)c1OC	.	.	.	.	.	.	/	/
CC1=NN(C(C#N)c2ccccc2)C(c2ccccc2)C1 (configuration not stated)	.	.	.	.	37	.	.	.
CN1C(C(=O)N2CCc3ccccc3C2)=CC(c2ccc(F)cc2)=NS1(=O)=O	.	.	/	.	30	/	.	25
CC1=Nc2ccccc2/C1=C/c1nc(-c2ccc(C)s2)oc1O	.	.	.	.	.	.	/	/
COc1ccc(-c2c(C)oc3cc(O)cc(O)c3c2=O)cc1OC	.	.	.	.	26.8	.	.	.
COc1ccccc1NC(=S)NCCc1c[nH]c2ccccc12	.	.	.	.	.	.	/	/
Cc1nc2scc(C)n2c(=O)c1S(=O)(=O)NC(C)c1ccccc1 (configuration not stated)	.	.	/	.	.	/	/	/
Oc1ccc(Nc2nnc(-c3ccc(O)cc3)c3ccccc23)cc1	.	.	.	.	39	.	54	62
COc1cc(Cl)c(CN2CCC(CO)(CCOc3ccccc3)CC2)cc1OC	.	.	/	.	.	/	/	/
C/C(=N\NC(=O)c1nnn(-c2nonc2N)c1C)c1ccc(OCc2ccccc2)cc1	.	.	/	.	39	/	.	.
CCCN(CC(=O)Nc1ccccc1C)C(=O)c1cccc(S(=O)(=O)N2CCc3ccccc3C2)c1	.	.	/	.	30	/	28	55
COc1cccc(NC(=S)NC(=O)Cc2ccc(Cl)cc2)c1	.	.	/	.	35	/	64	41
Cc1ccc(/C=C/C(=O)NCc2ccc3c(c2)OCO3)o1	.	.	.	.	.	.	/	/
Cc1ccc(S(=O)(=O)NCc2ccc(C(=O)N3CCN(c4ccc([N+](=O)[O-])cc4)CC3)cc2)cc1	.	.	/	.	41.0	/	26.3	67.3
O=C(CSc1nnc(CNc2ccc(Cl)cc2)n1Cc1ccccc1)NCc1ccco1	.	.	.	.	25.3	.	26.0	37.2
CC(=O)Oc1c(I)cc(I)cc1C(=O)Nc1ccc(Cl)cc1	.	.	/	.	27	/	.	61
CCCCCCN1C2=NCCCN2c2ccccc21	.	.	.	.	26	.	.	.
